High-throughput results (PubChem)
VACV mCherry inh: qHTS for Stage-Specific Inhibitors of Vaccinia Orthopoxvirus: mCherry Reporter Primary qHTS; Vaccinia virus mCherry reporter infection, fluorescence; Potency, µM (series often up to 36.5 µM), for the others: at the top dose activity change, negative = inhibition, usual class: inhibitors; 0.63% of 310,000 active; calls by dose curve; tested in A549 cells; also: potency is read from the fitted curve at half-maximal effect; nearly all actives have a fitted effect of over 35% in size
Vaccinia Venus: qHTS for Stage-Specific Inhibitors of Vaccinia Orthopoxvirus: Venus Reporter Primary qHTS; 0.46% of 330,000 active; AID 720580, 2013; Vaccinia virus Venus reporter expression, fluorescence; Potency, µM (top dose mostly 36.5 µM), for inactives: at the top dose activity change, negative = inhibition, hits mostly inhibitors; calls by dose curve; tested in A549 cells; also: potency is read from the fitted curve at half-maximal effect; nearly all actives have a fitted effect of over 30% in size
HCV inh: qHTS Assay for Inhibitors of Hepatitis C Virus (HCV); Huh7.5.1 HCVcc-Cre infection, luciferase reporter, 44 h; Potency, µM (doses to about 41.8 µM), inactives show at the highest dose activity change, negative = inhibition, most hits filed as inhibitors; 3.4% of 340,000 active; also: potency is read from the fitted curve at half-maximal effect
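Cells (1,000/well) were plated 4 h before compound, then infected with HCVcc-Cre virus (~0.5 moi). After 44 h further culture, infection was read as luciferase luminescence following a 15 min substrate incubation at room temperature.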
Sm TGR inh: qHTS Assay for the Inhibitors of Schistosoma Mansoni Peroxiredoxins | 3% of 360,000 active | Potency, µM (top dose mostly 114 µM), without a hit: top-dose activity change, negative = inhibition, hits mostly inhibitors | purified TGR, DTNB reduction, TNB absorbance 405 nm | Schistosoma mansoni thioredoxin glutathione reductase (TGR), Q962Y6; also: potency is read from the fitted curve at half-maximal effect; nearly all actives have a fitted effect of over 60% in size
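TGR 20 nM + NADPH 100 uM (dispensed conc.), cpd preinc 15 min RT; start with NADPH (500 uM addition) then DTNB (15 mM addition). Kinetic TNB absorbance, 405 nm filter. Four-parameter Hill fit across titration.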
HCMV antiviral: qHTS Assay for inhibitors of the human cytomegalovirus (HCMV); HFF cells, HCMV-luciferase reporter, 72 h; stronger effect = lower value; activity change, negative = inhibition, % at 57.5 µM; 4.5% of 410,000 active; in the data active = activity change below about -60%; inconclusive = no clear call, values can overlap the other calls; inactive = above about -39%
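Cell-based, HFFs, 1000 cells/well, 16 h 37C; cpds in DMSO + HCMV-luc, MOI 1 PFU/cell; 72 h 37C; OneGlo luminescence after 5 min RT; norm. to buffer vs Salinomycin 10uM.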
FMDV antiviral: High Throughput Screening for Foot and Mouth Disease Virus Antivirals. FMDV antiviral cell-based qHTS. Potency, µM (highest dose often 57.9 µM), for inactives: at the top dose activity change, negative = inhibition, actives largely listed as inhibitors. 1.2% of 410,000 active; calls by dose curve; tested in HEK293T cells; also: read-out not given here; potency is read from the fitted curve at half-maximal effect; nearly all actives have a fitted effect of over 45% in size
* marks the source's active call; other numbers are inactive results; i = inactive; ? = inconclusive; nt = not tested or not shown. Shown are actives, neighbours in structure and some others; about 9.3% of the full set was active somewhere. Unless noted, calls follow the shape of the dose curve; as a rule, active = well fitted curve in the direction sought with a large enough effect; inconclusive = small, poorly fitted or top-dose-only effect, or another doubt; inactive = no such curve, though single readings can be large; an effect the other way counts as inactive or inconclusive. % is scaled to controls: 0 for no effect and ±100 for the full control effect.

SMILES | VACV mCherry inh | Vaccinia Venus | HCV inh | Sm TGR inh | HCMV antiviral | FMDV antiviral
COc1ccc(OC)c(-c2cc(C(=O)Nc3cc(C)n(Cc4ccc(Cl)cc4)n3)no2)c1 | nt | nt | 11µM* | 1% | 9 | 22µM*
Cc1nc(N2CCCCC2)sc1C(=O)c1ccc(SCCO)c([N+](=O)[O-])c1 | ? | -23% | 1.1µM* | 2% | ? | 32µM*
COc1ccc(C(=O)COC(=O)CCN=C2NS(=O)(=O)c3ccccc32)cc1OC | nt | nt | -2% | -4% | 43 | -7%
Cc1cccc(OCC(=O)Nc2ccc3c(c2)nc(CCN2CCCCC2)n3C)c1 | nt | nt | -22% | -8% | -86* | -3%
COc1ccc(N2CCN(C(c3ccccc3)c3nnnn3Cc3ccccc3)CC2)cc1 (configuration not stated) | -16% | -21% | nt | nt | nt | nt
CCN1C(=O)[C@H]2[C@H]3CN=C(SCc4ccc(C)cc4)N3[C@@](Cc3ccccc3)(C(=O)OC)[C@H]2C1=O | i | -21% | 0.32µM* | nt | -8 | -19%
O=C(Cn1ncc(Cl)c(Cl)c1=O)c1ccc2c(c1)OCCO2 | ? | -26% | 2µM* | nt | -81* | ?
CCOC(=O)c1c(C2COc3ccccc3O2)csc1N (configuration not stated) | nt | nt | -26% | 3% | -33 | -17%
Cc1cc(-c2nn(-c3ccccc3F)cc2CN2CCCC(CO)C2)c(C)s1 (configuration not stated) | ? | -17% | ? | -5% | -86* | -5%
CSC1CCCCC1(O)CSc1nc2c(cc1C#N)CCCC2 (configuration not stated) | -10% | -7% | ? | 5% | ? | nt
C=CCn1c2ccccc2c(=O)c2cc(C#Cc3ccccn3)ccc21 | i | -13% | 13µM* | ? | ? | 32%
Cc1ccc(-c2nnc(Nc3ccc(O)cc3)c3ccccc23)cc1S(=O)(=O)NCC1CCCO1 (configuration not stated) | ? | -25% | nt | -20% | -71* | 8%
COc1ccc(Br)cc1CNc1ccccc1 | nt | nt | 4% | 0% | -30 | -6%
CCOC(=O)c1ccc(N2C(=O)C3CCOc4ccccc4C32)cc1 (configuration not stated) | i | ? | -24% | -7% | -79* | -16%
O=C(NCCCN1CCCC1)c1cc2c(Cl)nc3ccccc3c2s1 | i | ? | 18µM* | -2% | -35 | -2%
O=C(Nc1ccc(N2CCN(Cc3ccccc3Cl)CC2)cc1)c1cccnc1 | -22% | -11% | -13% | 1% | -64* | ?
COc1ccc(CNC(=O)CC23CC4CC(CC(C4)C2)C3)cc1OC | -13% | -10% | -14% | 11% | -11 | -1%
O=C(Cc1ccccn1)N1CC(=O)N2[C@H](CO)[C@@H](c3ccc(Br)cc3)[C@H]2C1 | nt | nt | nt | nt | -101* | nt
CC(=NNC(=S)Nc1ccc(C)cc1)c1ccccn1 | ? | ? | ? | nt | -94* | 0%
O=C(NCc1ccccc1)C1=C[C@@H](c2ccccc2)C[C@@H](OCc2ccc(CO)cc2)O1 | ? | -13% | ? | 50µM* | 10 | 17%
CN(c1ccccc1)S(=O)(=O)c1cccc(C(=O)Nc2ccc3c(c2)CCC3)c1 | -14% | -21% | ? | -6% | ? | -16%
NS(=O)(=O)c1ccc(CCNC(=O)C2CCCCC2)cc1 | nt | nt | ? | 4% | -3 | -2%
CCOC(=O)c1ccc(N2C(=O)c3n[nH]c(-c4cccs4)c3C2c2ccc(CC)cc2)cc1 (configuration not stated) | ? | ? | nt | 12% | -99* | ?
O=C(N/N=C/c1cccs1)c1ccc(NC(=O)c2ccccc2Cl)cc1 | i | -17% | -21% | -1% | -65* | -13%
NS(=O)(=O)c1ccc(CCNC(=O)CN2CCC(Cc3ccccc3)CC2)cc1 | -7% | -17% | ? | -9% | -76* | -30%
SMILES | VACV mCherry inh | Vaccinia Venus | HCV inh | Sm TGR inh | HCMV antiviral | FMDV antiviral
CC1(C)Cc2c(C#N)c(NC3CCCCC3)nc(-c3ccco3)c2CO1 | nt | nt | -23% | 1.8µM* | nt | nt
COc1cccc(/C(O)=C2\C(=O)C(=O)N(c3ccccn3)C2c2ccccc2OC)c1 (configuration not stated) | -23% | -10% | 4% | ? | 15 | 9%
CCOc1ccccc1N(CC(=O)NCCSCc1ccco1)S(=O)(=O)c1ccccc1 | -8% | -18% | 13µM* | 40µM* | -15 | -9%
CC(=O)/C=N/Nc1ccccc1 | 0% | -11% | -2% | -30% | 20 | -2%
O=C(CCl)N1CCN(C(=O)C2COc3ccccc3O2)CC1 (configuration not stated) | ? | ? | ? | nt | -8 | ?
Cc1ccc(NS(=O)(=O)c2ccc3[nH]c(=O)ccc3c2)cc1N(C)C | -10% | -9% | nt | -13% | 1 | 7%
O=[N+]([O-])c1ccc(C(O)C[n+]2ccccc2)cc1 (configuration not stated) | nt | nt | 12% | -2% | nt | -21%
O=C(CCCN1C(=O)/C(=C/c2ccccc2Cl)SC1=S)Nc1ccccn1 | 0% | 2% | ? | 14% | -97* | ?
COc1ccc(Nc2cc(C(=O)NCCCN(C)Cc3ccccc3)c3ccccc3n2)cc1 | ? | -23% | nt | 0% | -93* | -13%
C#CCOCCOCCOCCNc1nc(N2CCN(C(=O)C([C@@H](C)CC)n3cc(C(N)COC(=O)C(F)(F)F)nn3)CC2)nc(N2CCN(C(=O)[C@H](Cc3cc4ccccc4[nH]3)n3cc(C(N)CO)nn3)CC2)n1 (some centres not stated) | -16% | -7% | 8% | nt | nt | -8%
CC(C)c1cc2c(c(O)c1O)[C@@]13CCCC(C)(C)C1CC2OC3=O (some centres not stated) | -25% | -19% | -27% | 2.8µM* | 9 | ?
O=C(Nc1ccncc1)Nc1ccc(Cl)cc1 | i | -15% | 8% | 0% | -72* | 7%
COc1ccc(-n2c(SCC(N)=O)nc3sc4c(c3c2=O)CCC4)cc1 | -6% | 0% | 10µM* | 12% | 1 | -24%
COCC(=O)N1CCC(Oc2ccc(C(=O)N3CCCCCCC3)cc2)CC1 | i | -11% | 4% | -3% | 7 | 18%
Cc1cccc(NC(=O)Cn2c(=O)n(CCc3ccccc3)c(=O)c3sc4ccccc4c32)c1 | -27% | -26% | nt | 5% | -1 | 2%
COc1cccc(N=C(N)N=C(N)N)c1 | nt | nt | 8% | -2% | 4 | -17%
CCOc1ccc2c(c1)C(C)=CC(C)(C)N2 | -2% | -7% | -27% | ? | -17 | 0%
